According to PubChem BioAssay (NCATS):
Results filed as inconclusive are left out. The source made the active and inactive calls. Unless noted, calls follow the shape of the dose curve; as a rule, active = well fitted curve in the direction sought with a large enough effect; inconclusive = small, poorly fitted or top-dose-only effect, or another doubt; inactive = no such curve, though single readings can be large; an effect the other way counts as inactive or inconclusive.

Experiments:
[1] = qHTS assay for measurement of the activity of small molecule inhibitors on Zika virus induced Caspase-3 activity in human astrocytoma cells (AID 1224859)
How it was run: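 Readout is luminescence from Caspase-Glo 3/7 added after a 6 h ZIKV infection (2 FFU/cell) of compound-pretreated (1 h) SNB-19 cells; data expressed as % inhibition versus uninfected and infected wells.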

[2] = P-glycoprotein substrates identified in KB-8-5-11 adenocarcinoma cell line, qHTS therapeutic library screen (AID 1346987); also: nearly all actives have a fitted effect of over 65% in size; also: potency is read from the fitted curve at half-maximal effect
How it was run: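 Luminescence from CellTiter-Glo, read 5 min after addition, quantified survival of KB-8-5-11 (P-gp-overexpressing) cells exposed to compounds for 72 h. AC50 was derived from concentration-response curves.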

[3] = NS1 protein of Zika virus - qHTS assay to identify small molecule inhibitors in human HEK 293 cells (AID 1347053); also: series mostly up to about 46 µM; nearly all actives have a fitted effect of over 55% in size
How it was run: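 Readout was TR-FRET using paired anti-NS1 antibodies after 24 h infection of HEK 293 cells with ZIKV MR766 (MOI = 0.5). Compound preceded virus by 1 h; reduced signal reflects lower NS1 expression.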

[4] = qHTS for Inhibitors of the Functional Ribonucleoprotein Complex (vRNP) of Lassa (LASV) Arenavirus: LASV Primary Screen - GLuc reporter signal (AID 1347082; calls by dose curve; tested in HEK293 reporter line; also: series mostly up to about 57 µM; nearly all actives have a fitted effect of over 60% in size)
[5] = qHTS Screen of the MIPE 4.0 Collection Against Ewings Sarcoma (RDES) (AID 1259252); also: nearly all actives have a fitted effect of over 35% in size
How it was run: (§1)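 Viability screen: 48 h incubation at 37C, 95% humidity, 5% CO2 with serially titrated compound, followed by CellTiter-Glo readout.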

[6] = qHTS Screen of the MIPE 4.0 Collection Against Ewings Sarcoma (TC71) (AID 1259253); also: nearly all actives have a fitted effect of over 40% in size
How it was run: as §1

[7] = qHTS Screen of the MIPE 4.0 Collection Against Ewings Sarcoma (EW8) (AID 1259255); also: nearly all actives have a fitted effect of over 35% in size
How it was run: as §1

[8] = qHTS Screen of the MIPE 4.0 Collection Against Ewings Sarcoma (TC32) (AID 1259256); also: nearly all actives have a fitted effect of over 45% in size
How it was run: as §1

[9] = qHTS assay to identify small molecule inhibitors of chordoma cells - UCH-1 (AID 1259355); also: nearly all actives have a fitted effect of over 55% in size
How it was run: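 Screening used approved and investigational drugs in 15-point titration against 800 seeded cells per well. A fixed combination of auranofin with camptothecin, doxorubicin, rubitecan and topotecan followed compound addition, and growth was scored by CellTiter-Glo after 48hr.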

[10] = qHTS assay to identify small molecule inhibitors of chordoma cells - UCH-2 (AID 1259356); also: series mostly up to about 46 µM
[11] = Natriuretic polypeptide receptor (hNpr1) antagonism - Pilot counterscreen GloSensor control cell line (AID 1347045; calls by dose curve; also: series mostly up to about 38 µM)
How it was run: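 Cells were first seeded and incubated overnight at 37C, then loaded with 2% GloSensor substrate for 2 h. Compounds were added for 30 min at room temperature, followed by a baseline read, 50 uM SNP and a final read after 20 min.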

[12] = target: Atrial natriuretic peptide receptor 2 (Homo sapiens) (UniProt P20594); assay: Natriuretic polypeptide receptor (hNpr2) antagonism - Pilot subtype selectivity assay (AID 1347050; calls by dose curve)
Chain of Atrial natriuretic peptide receptor 2 (Homo sapiens) (P20594 whole entry, looked up): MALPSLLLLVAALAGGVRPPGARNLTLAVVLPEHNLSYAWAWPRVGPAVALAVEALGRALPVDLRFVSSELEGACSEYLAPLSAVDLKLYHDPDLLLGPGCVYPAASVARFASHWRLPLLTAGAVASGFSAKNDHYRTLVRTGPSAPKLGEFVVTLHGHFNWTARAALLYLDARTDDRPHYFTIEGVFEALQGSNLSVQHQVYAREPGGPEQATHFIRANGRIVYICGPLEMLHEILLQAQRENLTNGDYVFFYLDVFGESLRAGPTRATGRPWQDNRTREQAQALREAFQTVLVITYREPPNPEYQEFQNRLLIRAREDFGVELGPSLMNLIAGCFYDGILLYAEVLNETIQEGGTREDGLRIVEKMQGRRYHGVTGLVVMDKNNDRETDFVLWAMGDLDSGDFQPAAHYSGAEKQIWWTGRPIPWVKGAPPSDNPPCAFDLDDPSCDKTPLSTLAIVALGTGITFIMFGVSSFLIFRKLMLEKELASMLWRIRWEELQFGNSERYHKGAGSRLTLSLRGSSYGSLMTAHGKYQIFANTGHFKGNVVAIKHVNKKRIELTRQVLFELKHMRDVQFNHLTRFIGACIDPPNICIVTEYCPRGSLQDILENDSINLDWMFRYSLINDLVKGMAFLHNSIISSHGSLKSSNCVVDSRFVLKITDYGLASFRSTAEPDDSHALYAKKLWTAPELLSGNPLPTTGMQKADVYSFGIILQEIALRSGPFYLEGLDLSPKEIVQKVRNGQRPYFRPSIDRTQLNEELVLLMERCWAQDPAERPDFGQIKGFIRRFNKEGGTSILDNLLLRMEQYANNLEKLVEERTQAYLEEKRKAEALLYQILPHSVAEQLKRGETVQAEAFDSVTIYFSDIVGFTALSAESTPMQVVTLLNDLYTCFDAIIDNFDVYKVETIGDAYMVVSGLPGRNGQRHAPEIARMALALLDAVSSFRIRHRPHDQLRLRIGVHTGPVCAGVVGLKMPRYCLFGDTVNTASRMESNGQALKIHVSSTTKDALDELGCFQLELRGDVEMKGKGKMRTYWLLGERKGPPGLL
How it was run: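 Luminescence from a genetically encoded cGMP luciferase biosensor in hNpr2-expressing HEK293 cells is read before and 20 min after adding 1 nM hNppC. Test compounds, in interplate 1:5 titrations, are added 30-50 min ahead of the agonist.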

[13] = target: T1, Tyrosine-protein phosphatase non-receptor type substrate 1 (Homo sapiens) + Leukocyte surface antigen CD47 (Homo sapiens) (UniProt P78324+Q08722); assay: CD47-SIRPalpha protein protein interaction - LANCE assay qHTS validation (AID 1347057; active = well fitted curve in the direction sought with a large enough effect in the signal ratio, with a control signal flat, not every such curve was filed as active; the % refers to the signal ratio; also: series mostly up to about 38 µM)
T1 sequence (P78324 whole entry, looked up, the tested form may be a part): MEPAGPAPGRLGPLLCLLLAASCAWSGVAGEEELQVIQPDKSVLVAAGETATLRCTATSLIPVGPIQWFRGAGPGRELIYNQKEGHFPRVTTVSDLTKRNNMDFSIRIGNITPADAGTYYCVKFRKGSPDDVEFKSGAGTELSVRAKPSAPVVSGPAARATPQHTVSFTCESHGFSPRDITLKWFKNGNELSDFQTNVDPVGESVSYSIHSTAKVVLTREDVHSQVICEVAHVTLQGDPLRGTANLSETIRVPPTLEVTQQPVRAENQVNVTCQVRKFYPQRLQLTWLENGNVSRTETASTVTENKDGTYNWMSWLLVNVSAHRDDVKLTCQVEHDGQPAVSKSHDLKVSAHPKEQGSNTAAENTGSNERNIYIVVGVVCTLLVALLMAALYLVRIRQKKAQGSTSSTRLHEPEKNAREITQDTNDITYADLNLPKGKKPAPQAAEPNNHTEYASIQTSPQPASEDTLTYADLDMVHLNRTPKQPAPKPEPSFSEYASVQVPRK
T1 sequence (Q08722 whole entry, looked up, the tested form may be a part): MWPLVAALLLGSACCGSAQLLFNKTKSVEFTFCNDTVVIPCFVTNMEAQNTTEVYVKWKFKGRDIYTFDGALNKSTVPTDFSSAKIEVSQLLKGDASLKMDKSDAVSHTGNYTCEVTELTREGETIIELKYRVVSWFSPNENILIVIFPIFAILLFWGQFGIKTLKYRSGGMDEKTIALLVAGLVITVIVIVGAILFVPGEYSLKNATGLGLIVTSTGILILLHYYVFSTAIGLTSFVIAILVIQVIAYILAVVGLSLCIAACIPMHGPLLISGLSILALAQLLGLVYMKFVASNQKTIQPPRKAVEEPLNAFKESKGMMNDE
How it was run: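 Inhibition of soluble CD47/SIRPalpha ectodomain association by titrated compounds, measured as 665/615 nm time-resolved FRET ratio after sequential 30 min room-temperature incubations.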

[14] = target: T1, Tyrosine-protein phosphatase non-receptor type substrate 1 (Homo sapiens) + Leukocyte surface antigen CD47 (Homo sapiens); assay: CD47-SIRPalpha protein protein interaction - HTRF assay qHTS validation (AID 1347058; active = well fitted curve in the direction sought with a large enough effect in the signal ratio, not every such curve was filed as active; the % refers to the signal ratio; also: series mostly up to about 38 µM)
How it was run: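 Soluble extracellular domains (6His-CD47, Avi-tag-biotinylated SIRPalpha) in PBS pH 7.4 with 0.05% IGEPAL CA-630. Compounds were preincubated 30 min at RT with CD47 and anti-His-Eu, then SIRPalpha and SAV-XL665 were added. TR-FRET 665/615 ratio.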

[15] = target: T1, Tyrosine-protein phosphatase non-receptor type substrate 1 (Homo sapiens) + Leukocyte surface antigen CD47 (Homo sapiens); assay: CD47-SIRPalpha protein protein interaction - Alpha assay qHTS validation (AID 1347059);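 also: bead proximity luminescence from CD47 binding SIRPalpha after compound preincubation with SIRPalpha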
How it was run: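 SIRPalpha-biotin 25 nM + cpd, 30 min RT, dark; add CD47-His 12.5 nM, 30 min; add Ni-NTA/SAV beads 10 ug/mL, 30 min; AlphaScreen. Buffer PBS pH 7.4 + 0.05% IGEPAL CA-630. Non-biotinylated SIRPalpha as control inhibitor.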

[16] = target: Parathyroid hormone/parathyroid hormone-related peptide receptor (Homo sapiens) (UniProt Q03431); assay: qHTS for PTHR1 Agonists: Optimization Screen against the NCGC LOPAC library (AID 1347079);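 also: GloSensor cAMP luminescence in HEK-293 GP2 cells expressing human PTHR1 with IBMX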
Chain of Parathyroid hormone/parathyroid hormone-related peptide receptor (Homo sapiens) (Q03431 whole entry, looked up): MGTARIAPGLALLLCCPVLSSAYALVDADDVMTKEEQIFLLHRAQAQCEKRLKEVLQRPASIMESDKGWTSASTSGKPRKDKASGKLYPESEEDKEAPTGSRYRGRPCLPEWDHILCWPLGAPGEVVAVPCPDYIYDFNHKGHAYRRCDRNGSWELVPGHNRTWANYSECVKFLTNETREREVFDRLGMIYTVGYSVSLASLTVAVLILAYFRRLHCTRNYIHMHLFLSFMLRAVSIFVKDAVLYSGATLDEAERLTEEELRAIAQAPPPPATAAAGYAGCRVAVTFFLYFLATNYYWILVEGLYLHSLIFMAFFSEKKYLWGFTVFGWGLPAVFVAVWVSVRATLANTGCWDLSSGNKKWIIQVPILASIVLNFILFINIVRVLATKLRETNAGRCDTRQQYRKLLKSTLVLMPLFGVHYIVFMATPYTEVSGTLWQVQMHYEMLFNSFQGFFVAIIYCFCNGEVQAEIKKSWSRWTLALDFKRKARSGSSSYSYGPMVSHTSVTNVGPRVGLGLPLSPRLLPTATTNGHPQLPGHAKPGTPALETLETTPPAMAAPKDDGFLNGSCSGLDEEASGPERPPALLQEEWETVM
How it was run: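 HEK-293 GP2 cells, PTHR1 + GloSensor cAMP; 3000 cells/well, o/n. Luciferin + IBMX 0.5mM each (stock), 1 hr 37C. Cpd titration, 1 hr 37C. Lum after 15 min RT. Ctrl M-PTH(1-15) top 10uM.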

Measured: Potency

CN1CC[C@]23c4c5ccc(O)c4O[C@H]2[C@@H](O)CC[C@H]3[C@H]1C5
inactive: [1] | [2] | [3] | [4]

COP(=S)(OC)Oc1cc(Cl)c(Cl)cc1Cl
inactive: [1] | [2] | [3] | [4]

CCN[C@@H](C)Cc1cccc(C(F)(F)F)c1
inactive: [1] | [2] | [3] | [4]

CC1(C)C(C=C(Cl)Cl)C1C(=O)OC(C#N)c1cccc(Oc2ccccc2)c1 (stereo unspecified)
inactive: [1] | [2] | [3] | [4]

COc1cccc(C(=O)CCN[C@@H](C)[C@H](O)c2ccccc2)c1
inactive: [1] | [2] | [3] | [4]

CCN(CC)C(=O)[C@@H]1C=C2c3cccc4[nH]cc(c34)C[C@H]2N(C)C1
inactive: [1] | [3] | [4]

C[C@]12CCC(=O)C=C1CC[C@@H]1[C@H]3CC[C@](C)(O)[C@@]3(C)CC[C@@H]12
active: [2] 31.6 µM
inactive: [1] | [4]

CCC1(c2ccc(N)cc2)CCC(=O)NC1=O (stereo unspecified)
not listed: [1]
inactive: all other assays above

O=c1c(C2CC(c3ccc(-c4ccc(Br)cc4)cc3)Cc3ccccc32)c(O)sc2ccccc12 (stereo unspecified)
inactive: [1] | [3] | [4]

CCCCCCCCCC(=O)O[C@H]1CC[C@H]2[C@@H]3CCC4=CC(=O)CC[C@@H]4[C@H]3CC[C@]12C
inactive: [1] | [10] | [3] | [4]
active: [2] 6.51 µM

C[C@]12CC[C@H]3[C@@H](CCC4=CC(=O)CC[C@@H]43)[C@@H]1CC[C@@H]2OC(=O)CCC1CCCCC1
inactive: [1] | [3] | [4]

C[C@]12Cc3cn[nH]c3C[C@@H]1CC[C@@H]1[C@@H]2CC[C@@]2(C)[C@H]1CC[C@]2(C)O
inactive: [1] | [3] | [4]

CCN(CCO)CCn1c(Cc2ccccc2)nc2c1c(=O)n(C)c(=O)n2C
inactive: [1] | [3] | [4]

COc1c2c(cc3c1OCO3)CCN(C)C2
inactive: [1] | [10] | [2] | [3] | [4]

CCC(C)C(C)(COC(N)=O)COC(N)=O (stereo unspecified)
inactive: [1] | [3] | [4]

COc1ccc2c(c1OC)C(=O)O[C@H]2[C@@H]1c2cc3c(cc2CCN1C)OCO3
not listed: [5] | [6] | [7] | [8] | [9]
inactive: all other assays above

CCCN(CCC)C(=O)Cc1c(-c2ccc(Cl)cc2)nc2ccc(Cl)cn12
inactive: [1] | [3] | [4]

C[C@]12CC[C@H]3[C@@H](CCC4=CC(=O)CC[C@@H]43)[C@@H]1CC[C@@H]2OC(=O)CCc1ccco1
inactive: [1] | [3] | [4]

CC(C(=O)c1ccccc1)N(C)C (stereo unspecified)
inactive: [1] | [3] | [4]

C[C@@H]1CC2=CC(=O)CC[C@@H]2[C@H]2CC[C@@]3(C)[C@@H](CC[C@]3(C)O)[C@@H]21
inactive: [1] | [3] | [4]

CCN(CC)CCc1c[nH]c2ccccc12
inactive: [1] | [2] | [3] | [4]

NCCc1ccc(O)cc1
not listed: [5] | [6] | [7] | [8] | [9]
inactive: all other assays above

CC(C)C[C@H](CN)CC(=O)O
inactive: [5] | [7]

O=C(O)CCCc1ccc(N(CCCl)CCCl)cc1
inactive: [8] | [11] | [12] | [16]

CCCCC/C=C\C/C=C\C/C=C\C/C=C\CCCC(=O)NCC(=O)O
inactive: [11] | [12] | [16]

CCCCCN(C)CCC(O)(P(=O)(O)O)P(=O)(O)O
inactive: [13] | [14] | [15]

Oc1ccccc1C=NCc1ccccc1
inactive: [4]

CCN[C@@H](C)Cc1ccccc1
inactive: [2] | [3] | [4]

O=C(CCCl)NCCc1ccccc1
inactive: [4]

O=C(CCCN1CCC2(CC1)C(=O)NCN2c1ccccc1)c1ccc(F)cc1
inactive: [11] | [12] | [13] | [14] | [16] | [4]

CNCC(=O)c1ccc(O)c(O)c1
inactive: [2] | [3] | [4]

O=C1CC[C@H](C(=O)N2CCCCC2)N1
inactive: [4]

CC(C)c1ccc2oc3nc(N)c(C(=O)O)cc3c(=O)c2c1
inactive: [4]

Clc1ccccc1N1CCNCC1
inactive: [3] | [4]

O=c1cc[nH]c(=O)[nH]1
inactive: [4]

CC(O)CCCCn1c(=O)c2c(ncn2C)n(C)c1=O (stereo unspecified)
inactive: [4]

CC(=O)C1CCOC1=O (stereo unspecified)
inactive: [3] | [4]

COC(=O)c1cc(Cl)ccc1OC
inactive: [4]

O=c1[nH]c2ccccc2n1C1CCNCC1
inactive: [3] | [4]

CCN[C@H](C)Cc1cccc(C(F)(F)F)c1
inactive: [2] | [3] | [4]

CN[C@@H](C)Cc1ccccc1
inactive: [2] | [4]

C[C@]12CCC(=O)C=C1CC[C@@H]1[C@@H]2CC[C@@]2(C)[C@H]1CC[C@]2(C)O
inactive: [3] | [4]

CCCC(CCC)(C(=O)OCC)C(=O)OCC
inactive: [4]

CC[N+]1(CC)CCC(OC(=O)C(O)(c2ccccc2)c2ccccc2)C1 (stereo unspecified)
inactive: [3] | [4]

COc1cccc([C@@]2(O)CCCC[C@@H]2CN(C)C)c1
inactive: [2] | [4]

C#CC(O)(C=CCl)CC (stereo unspecified)
inactive: [3] | [4]

Cc1onc(-c2ccccc2)c1-c1ccc(S(N)(=O)=O)cc1
inactive: [4]

Nc1ncnc2c1ncn2[C@@H]1O[C@H](COP(=O)(O)O)[C@@H](O)[C@H]1O
inactive: [4]

Cc1cn([C@@H]2O[C@H](CO)[C@@H](O)[C@H]2F)c(=O)[nH]c1=O
inactive: [4]

COc1ccc(CCN(C)CCCN2CCc3cc(OC)c(OC)cc3CC2=O)cc1OC
inactive: [4]

CN(C)CCc1c[nH]c2cccc(OP(=O)(O)O)c12
inactive: [3] | [4]
